In PubChem BioAssay (Tox21):
Records with an inconclusive call do not appear. Activity calls are given as the source filed them. Unless noted, the call rests on the fitted dose curve; in most records, active means well fitted curve in the direction sought with a large enough effect in the repeat runs; inconclusive means weak or mixed curves; inactive means no such curve, though single readings can be large; an effect the other way counts as inactive or inconclusive.

How the values were obtained:
[1] = qHTS assay to identify small molecule agonists of the sonic hedgehog signaling (Shh) pathway (AID 1259368; calls by dose curve; further: nearly all actives have a fitted effect of over 15% in size; further: potency means the concentration at half of the fitted maximal effect)
How it was run: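 A Gli1 transcriptional response element controlled firefly luciferase in 3T3Gli1-Luc cells. Compounds and a positive control were added 4 hr after plating, and cells were incubated a further 24 hr at 37 C before luminescence detection.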

[2] = target: Estrogen receptor beta (Homo sapiens) (UniProt Q92731); assay: qHTS assay to identify small molecule agonists of the estrogen receptor beta (ER-beta) signaling pathway (AID 1259377; active means well fitted activation curve with a large enough effect in the signal ratio in the repeat runs, not every such curve was filed as active; the % refers to the signal ratio)
Estrogen receptor beta (Homo sapiens), sequence (Q92731 whole entry, looked up): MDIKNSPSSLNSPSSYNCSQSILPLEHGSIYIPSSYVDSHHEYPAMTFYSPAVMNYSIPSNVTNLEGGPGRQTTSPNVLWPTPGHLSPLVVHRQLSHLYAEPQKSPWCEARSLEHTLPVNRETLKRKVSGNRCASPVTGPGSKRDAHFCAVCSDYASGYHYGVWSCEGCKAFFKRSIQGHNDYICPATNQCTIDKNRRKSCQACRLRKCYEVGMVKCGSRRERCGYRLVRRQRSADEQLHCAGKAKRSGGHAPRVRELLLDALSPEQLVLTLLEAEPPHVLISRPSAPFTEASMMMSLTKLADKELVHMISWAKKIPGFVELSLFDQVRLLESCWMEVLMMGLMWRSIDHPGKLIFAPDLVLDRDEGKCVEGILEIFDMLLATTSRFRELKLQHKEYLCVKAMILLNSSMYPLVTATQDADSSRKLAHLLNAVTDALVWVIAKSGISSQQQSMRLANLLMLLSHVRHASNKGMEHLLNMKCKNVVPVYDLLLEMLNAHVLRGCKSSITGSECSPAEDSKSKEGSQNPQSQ
How it was run: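 Ratiometric beta-lactamase FRET read-out came after 2 h substrate loading at room temperature. It followed 16 h compound treatment at 37C of GripTite HEK293T cells carrying a UAS-bla reporter, plated in 2% charcoal-stripped FBS medium.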

[3] = target: Estrogen receptor beta (Homo sapiens) (UniProt Q92731); assay: qHTS assay to identify small molecule antagonists of the estrogen receptor beta (ER-beta) signaling pathway (AID 1259378; active means well fitted inhibition curve with a large enough effect in the signal ratio in the repeat runs, not every such curve was filed as active; the % refers to the signal ratio)
How it was run: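 ER-beta-UAS-bla HEK293T (GripTite) cells in 2% charcoal-stripped FBS medium were preincubated 6 hr at 37C, dosed with compound, then stimulated with 1 nM E2 (final) for 16 hr; beta-lactamase reporter read by B/G FRET fluorescence after 2 hr substrate loading.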

[4] = qHTS assay to identify small molecule agonists of the androgen receptor (AR) signaling pathway in the presence of an antagonist - cell viability counter screen (AID 1259379);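 further: MDA-kb2 human breast cancer cells carrying an MMTV luciferase reporter; series mostly up to about 92 µM; nearly all actives have a fitted effect of over 25% in size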
How it was run: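 Seed MDA-kb2 at 3,000 cells/well; incubate 5 hr, 37C, 0% CO2. Add nilutamide to 3.0uM final, then pin compounds at 15 concentrations. Incubate 16 hr. Add CellTiter-Fluor at 15 hr, read fluorescence after 1 hr.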

[5] = qHTS assay to identify small molecule agonists of the estrogen receptor beta (ER-beta) signaling pathway - cell viability counter screen (AID 1259380); further: nearly all actives have a fitted effect of over 30% in size; further: potency means the concentration at half of the fitted maximal effect
How it was run: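 CellTiter-Glo read, 30 min RT, same wells as bla assay; cells ER-beta-UAS-bla HEK293T; 16 hr compound, 37C; medium 2% charcoal-stripped FBS.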

[6] = qHTS assay to identify small molecule agonists or antagonists of the thyroid stimulating hormone receptor (TSHR) signaling pathway - wild type cell line counter screen (AID 1259384; calls by dose curve)
How it was run: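 Wild-type HEK293 cells were plated 18 h at 37 C/5% CO2, pin-dosed with compound plus Ro20-1724 medium, held 30 min at room temperature, then given cAMP-d2 and anti-cAMP-cryptate; fluorescence was read after 1 h. Fifteen concentrations, triplicate.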

[7] = target: Thyrotropin receptor (Homo sapiens) (UniProt P16473); assay: qHTS assay to identify small molecule antagonists of the thyroid stimulating hormone receptor (TSHR) signaling pathway (AID 1259385; calls by dose curve; further: nearly all actives have a fitted effect of over 20% in size; further: potency means the concentration at half of the fitted maximal effect)
Thyrotropin receptor (Homo sapiens), sequence (P16473 whole entry, looked up): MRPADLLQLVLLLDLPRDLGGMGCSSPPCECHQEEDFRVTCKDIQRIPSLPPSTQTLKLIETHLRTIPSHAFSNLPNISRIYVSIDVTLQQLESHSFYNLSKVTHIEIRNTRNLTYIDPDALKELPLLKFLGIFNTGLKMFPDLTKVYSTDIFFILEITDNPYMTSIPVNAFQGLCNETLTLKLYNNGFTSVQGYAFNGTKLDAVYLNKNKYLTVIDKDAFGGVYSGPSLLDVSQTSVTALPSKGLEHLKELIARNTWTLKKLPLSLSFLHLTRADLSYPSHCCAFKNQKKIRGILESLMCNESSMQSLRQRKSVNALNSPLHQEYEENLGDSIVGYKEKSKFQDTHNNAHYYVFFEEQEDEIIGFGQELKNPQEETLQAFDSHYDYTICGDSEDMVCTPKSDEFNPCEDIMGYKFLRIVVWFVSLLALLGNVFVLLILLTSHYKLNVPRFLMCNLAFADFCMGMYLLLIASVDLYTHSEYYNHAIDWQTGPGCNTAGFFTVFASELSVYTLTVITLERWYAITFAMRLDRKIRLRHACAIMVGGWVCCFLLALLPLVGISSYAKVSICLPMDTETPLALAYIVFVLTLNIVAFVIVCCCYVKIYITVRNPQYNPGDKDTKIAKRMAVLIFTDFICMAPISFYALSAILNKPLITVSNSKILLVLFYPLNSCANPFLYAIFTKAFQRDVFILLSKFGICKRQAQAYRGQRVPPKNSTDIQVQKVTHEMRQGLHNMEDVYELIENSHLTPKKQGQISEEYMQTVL
How it was run: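 TSHR-HEK293 cells were plated and held 18 h at 37C/5% CO2, then given compound plus Ro20-1724 and stimulated with TSH at 1.5 ng/mL final. After 30 min at room temperature, cAMP was detected with cAMP-d2/anti-cAMP-cryptate (1 h) by fluorescence.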

[8] = qHTS assay to identify small molecule antagonists of the TGF-beta/Smad signaling pathway - cell viability counter screen (AID 1346824); further: nearly all actives have a fitted effect of over 50% in size
How it was run: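 SBE-bla HEK 293T cells were plated overnight at 37 C, then given compounds in DMSO plus TGF-beta1 (added as 0.25 ng/mL solution) for 5 hr. After the bla read, CellTiter-Glo was added to the same wells and luminescence read after 30 min at room temperature.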

[9] = qHTS assay to identify small molecule agonists of the TGF-beta/Smad signaling pathway (AID 1346859; active means well fitted activation curve with a large enough effect in the signal ratio in the repeat runs, not every such curve was filed as active; the % refers to the signal ratio; further: series mostly up to about 77 µM)
How it was run: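 Fluorescence (ex 405 nm; em 460 and 530 nm) was read 2 h after LiveBLAzer FRET substrate at RT. The preceding compound treatment of overnight-plated SBE-bla HEK293T cells lasted 5 h at 37 C.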

[10] = target: Thyrotropin-releasing hormone receptor (Homo sapiens) (UniProt P34981); assay: qHTS assay to identify small molecule antagonists of the thyrotropin-releasing hormone receptor (TRHR) signaling pathway (AID 1346877; active means well fitted inhibition curve with a large enough effect in the repeat runs, not every such curve was filed as active; further: series mostly up to about 51 µM)
Thyrotropin-releasing hormone receptor (Homo sapiens), sequence (P34981 whole entry, looked up): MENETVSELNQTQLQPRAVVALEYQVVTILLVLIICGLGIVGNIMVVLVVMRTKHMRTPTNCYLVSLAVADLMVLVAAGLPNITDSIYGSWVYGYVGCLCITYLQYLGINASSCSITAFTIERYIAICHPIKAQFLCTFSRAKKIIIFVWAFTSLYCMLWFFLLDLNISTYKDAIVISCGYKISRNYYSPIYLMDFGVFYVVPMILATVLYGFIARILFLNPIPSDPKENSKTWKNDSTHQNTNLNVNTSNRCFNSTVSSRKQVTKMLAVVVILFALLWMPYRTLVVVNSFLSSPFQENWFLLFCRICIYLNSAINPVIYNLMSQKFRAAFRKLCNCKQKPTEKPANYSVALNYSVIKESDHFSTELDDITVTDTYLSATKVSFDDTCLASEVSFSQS
How it was run: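 Following an 18 h incubation at 37 °C and a 2 h calcium dye load, TRHR-HEK293 cells were exposed to compound (5 min, room temperature) and challenged with TRH, 1 nM final.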

[11] = qHTS assay to identify small molecule antagonists of the estrogen receptor beta (ER-beta) signaling pathway - cell viability counter screen (AID 1259382); further: series mostly up to about 92 µM; nearly all actives have a fitted effect of over 55% in size
How it was run: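 In this multiplexed counter screen, cells were seeded at 2,000 per well in medium with 2% charcoal-stripped FBS and incubated 6 hr before compound and 1nM final E2 were added. Sixteen hours later, ATP-based luminescence reported viability.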

[12] = target: Estrogen receptor (Homo sapiens) (UniProt P03372); assay: qHTS assay to identify small molecule agonists of the estrogen receptor alpha (ER-alpha) signaling pathway in the presence of an antagonist (AID 1259383; calls by dose curve; further: top concentration of the series differs between compounds; nearly all actives have a fitted effect of over 15% in size)
Estrogen receptor (Homo sapiens), sequence (P03372 whole entry, looked up): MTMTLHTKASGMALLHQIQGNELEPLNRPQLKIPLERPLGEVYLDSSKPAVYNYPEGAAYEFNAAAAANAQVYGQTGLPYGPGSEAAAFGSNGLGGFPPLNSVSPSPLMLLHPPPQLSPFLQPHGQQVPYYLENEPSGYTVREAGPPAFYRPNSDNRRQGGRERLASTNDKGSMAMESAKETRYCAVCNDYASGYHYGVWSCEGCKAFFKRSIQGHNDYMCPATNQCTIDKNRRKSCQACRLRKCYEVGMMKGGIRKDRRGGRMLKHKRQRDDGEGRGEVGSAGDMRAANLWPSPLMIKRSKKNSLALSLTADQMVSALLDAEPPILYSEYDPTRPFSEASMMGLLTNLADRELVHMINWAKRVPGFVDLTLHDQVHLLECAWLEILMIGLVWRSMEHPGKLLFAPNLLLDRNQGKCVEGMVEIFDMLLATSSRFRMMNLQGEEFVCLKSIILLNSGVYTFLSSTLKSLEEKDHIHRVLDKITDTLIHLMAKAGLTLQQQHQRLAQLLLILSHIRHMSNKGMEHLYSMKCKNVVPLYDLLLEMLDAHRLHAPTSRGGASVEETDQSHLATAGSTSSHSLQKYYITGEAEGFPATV
How it was run: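 Stably transfected VM7Luc4E2 reporter cells, kept 5 days in charcoal-stripped serum, received ICI-182,780 at 10.0nM final before compound addition. Following 22hr incubation at 37C and 5% CO2, luciferase signal was read by luminescence.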

[13] = qHTS assay to identify small molecule agonists of the estrogen receptor alpha (ER-alpha) signaling pathway in the presence of an antagonist - cell viability counter screen (AID 1259386);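 further: series mostly up to about 92 µM; cells exposed to compounds for 22 h at 37 °C before the viability read; nearly all actives have a fitted effect of over 30% in size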
How it was run: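 Viability counter screen using VM7Luc4E2 (full-length ER-alpha, four ERE-luciferase). The cells were treated with compounds alongside ICI-182,780 10.0nM for 22hr, and live-cell protease fluorescence was quantified with CellTiter-Fluor.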

[14] = target: Progesterone receptor (Homo sapiens) (UniProt P06401); assay: qHTS assay to identify small molecule agonists of the progesterone receptor (PR) signaling pathway (AID 1346784; calls by dose curve; further: nearly all actives have a fitted effect of over 30% in size)
Progesterone receptor (Homo sapiens), sequence (P06401 whole entry, looked up): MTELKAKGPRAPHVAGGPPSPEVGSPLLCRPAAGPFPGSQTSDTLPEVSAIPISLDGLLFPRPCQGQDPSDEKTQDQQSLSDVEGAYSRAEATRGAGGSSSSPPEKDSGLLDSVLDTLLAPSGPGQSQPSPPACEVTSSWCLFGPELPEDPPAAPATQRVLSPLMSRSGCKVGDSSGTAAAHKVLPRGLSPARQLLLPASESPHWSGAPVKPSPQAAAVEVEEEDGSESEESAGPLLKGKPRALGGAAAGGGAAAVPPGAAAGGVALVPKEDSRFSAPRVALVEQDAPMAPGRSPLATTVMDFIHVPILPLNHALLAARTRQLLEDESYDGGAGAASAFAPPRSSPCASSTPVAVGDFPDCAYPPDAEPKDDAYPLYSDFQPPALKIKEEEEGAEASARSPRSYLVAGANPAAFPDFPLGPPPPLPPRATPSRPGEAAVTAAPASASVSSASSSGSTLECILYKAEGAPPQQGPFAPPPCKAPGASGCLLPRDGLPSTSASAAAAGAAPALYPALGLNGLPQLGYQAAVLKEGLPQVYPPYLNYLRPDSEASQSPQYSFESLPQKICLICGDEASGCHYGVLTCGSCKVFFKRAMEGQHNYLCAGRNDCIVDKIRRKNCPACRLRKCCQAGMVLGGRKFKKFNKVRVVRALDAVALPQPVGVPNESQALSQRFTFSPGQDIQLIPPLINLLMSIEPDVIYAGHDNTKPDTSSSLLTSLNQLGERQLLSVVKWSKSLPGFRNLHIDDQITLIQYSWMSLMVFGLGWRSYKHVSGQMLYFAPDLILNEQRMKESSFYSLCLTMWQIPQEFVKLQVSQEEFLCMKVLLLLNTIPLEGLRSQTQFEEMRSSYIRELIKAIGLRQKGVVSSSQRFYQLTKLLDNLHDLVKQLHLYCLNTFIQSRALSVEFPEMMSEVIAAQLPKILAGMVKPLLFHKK
How it was run: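 Agonist qHTS: compounds pinned onto 3,000 PR-UAS-bla HEK 293T cells per well in charcoal-stripped serum medium, 16hr at 37C, then beta-lactamase activity measured by LiveBLAzer FRET fluorescence after 2 hours at room temperature.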

[15] = target: Progesterone receptor (Homo sapiens) (UniProt P06401); assay: qHTS assay to identify small molecule antagonists of the progesterone receptor (PR) signaling pathway (AID 1346795; active means well fitted inhibition curve with a large enough effect in the signal ratio in the repeat runs, not every such curve was filed as active; the % refers to the signal ratio; further: potency means the concentration at half of the fitted maximal effect)
How it was run: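 Antagonist mode with agonist R5020 at 1 nM final and 16 hr incubation at 37C. Reporter was beta-lactamase driven by UAS in HEK293T (PR-UAS-bla), 2% charcoal-stripped serum; signal from LiveBLAzer FRET substrate, 2 hr at room temperature.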

[16] = qHTS assay to identify small molecule antagonists of the progesterone receptor (PR) signaling pathway - cell viability counter screen (AID 1346798); further: series mostly up to about 92 µM; nearly all actives have a fitted effect of over 50% in size
How it was run: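 Cytotoxicity read as CellTiter-Glo luminescence (30 min, room temperature) in the same wells as the beta-lactamase readout. HEK293T PR-UAS-bla cells in charcoal-stripped 2% FBS received compound and R5020, then 16 h at 37C, 5% CO2.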

[17] = qHTS assay to identify small molecule agonists of the progesterone receptor (PR) signaling pathway - cell viability counter screen (AID 1346799; calls by dose curve; further: nearly all actives have a fitted effect of over 45% in size; further: potency means the concentration at half of the fitted maximal effect)
How it was run: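 Cytotoxicity measured by CellTiter-Glo luminescence (30 min, RT) in the same wells as the PR beta-lactamase agonist read. Those HEK293T cells had 16 h compound treatment at 37 C in 2% charcoal-stripped FBS medium.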

[18] = qHTS assay to identify small molecule agonists of the TGF-beta/Smad signaling pathway - cell viability counter screen (AID 1346829); further: top concentration of the series differs between compounds; nearly all actives have a fitted effect of over 45% in size
How it was run: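 Cytotoxicity counter screen: CellTiter-Glo luminescence (30 min, room temperature) measured in the SBE-bla HEK 293T reporter wells after 5 hr compound treatment at 37 C and the 2 hr substrate step.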

[19] = target: Androgen receptor (Homo sapiens) (UniProt P10275); assay: qHTS assay to identify small molecule agonists of the androgen receptor (AR) signaling pathway in the presence of an antagonist (AID 1259381; calls by dose curve; further: nearly all actives have a fitted effect of over 15% in size)
Androgen receptor (Homo sapiens), sequence (P10275 whole entry, looked up): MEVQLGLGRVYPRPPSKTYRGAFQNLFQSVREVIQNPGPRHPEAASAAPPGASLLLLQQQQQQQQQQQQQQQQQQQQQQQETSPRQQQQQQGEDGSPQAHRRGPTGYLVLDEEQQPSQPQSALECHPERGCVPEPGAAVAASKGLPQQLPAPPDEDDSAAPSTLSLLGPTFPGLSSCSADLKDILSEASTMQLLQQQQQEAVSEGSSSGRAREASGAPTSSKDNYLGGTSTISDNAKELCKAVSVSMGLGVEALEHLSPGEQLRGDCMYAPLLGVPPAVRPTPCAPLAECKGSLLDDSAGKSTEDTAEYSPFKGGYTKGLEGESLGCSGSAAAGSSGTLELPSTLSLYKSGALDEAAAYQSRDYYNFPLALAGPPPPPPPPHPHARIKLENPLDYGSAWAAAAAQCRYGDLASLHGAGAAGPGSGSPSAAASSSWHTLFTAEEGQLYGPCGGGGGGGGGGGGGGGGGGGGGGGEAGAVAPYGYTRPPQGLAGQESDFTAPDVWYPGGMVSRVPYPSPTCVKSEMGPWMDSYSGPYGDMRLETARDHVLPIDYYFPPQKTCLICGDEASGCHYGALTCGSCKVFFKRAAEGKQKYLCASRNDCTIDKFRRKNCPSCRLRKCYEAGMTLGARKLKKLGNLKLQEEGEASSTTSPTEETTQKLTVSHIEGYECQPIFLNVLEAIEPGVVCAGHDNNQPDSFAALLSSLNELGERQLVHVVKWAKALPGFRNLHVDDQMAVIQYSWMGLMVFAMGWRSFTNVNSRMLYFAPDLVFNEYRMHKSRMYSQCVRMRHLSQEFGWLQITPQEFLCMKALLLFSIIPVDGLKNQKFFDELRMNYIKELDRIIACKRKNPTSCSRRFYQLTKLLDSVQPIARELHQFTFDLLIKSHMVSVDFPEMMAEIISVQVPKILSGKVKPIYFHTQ
How it was run: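 Test compounds at 15 concentrations were incubated for 16hr with MDA-kb2 reporter cells in presence of 3.0uM nilutamide (final). Signal: ONE-Glo luciferase luminescence.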

Measured: Potency

CN(C)CCOc1ccccc1Cc1ccccc1
inactive: [1] | [2] | [3] | [4] | [6] | [8] | [9] | [10]
active: [5] 26.6 µM | [7] 29.8 µM

CC(C)(C)C1CCCCC1=O (stereo not given)
not listed: [6] | [7] | [8] | [19]
inactive: all other assays above

CCOC(=O)c1cc(=O)c2c(OCC(COc3cccc4oc(C(=O)OCC)cc(=O)c34)OC(=O)[C@@H](N)CCCCN)cccc2o1
not listed: [7] | [10] | [16]
inactive: all other assays above

CC(C)c1ccccc1
not listed: [15] | [16] | [17]
inactive: all other assays above

NCCC(O)(P(=O)(O)O)P(=O)(O)O
not listed: [10] | [12] | [19]
inactive: all other assays above

CC(C)NCC(O)COc1ccc(CCOCC2CC2)cc1 (stereo not given)
not listed: [6] | [7] | [10] | [12] | [19]
inactive: all other assays above

CC(C)O
not listed: [6] | [15] | [16] | [18] | [19]
inactive: all other assays above

CCCCCCCCc1ccc(S(=O)(=O)O)cc1
active: [17] 19.2 µM
not listed: [3] | [5] | [11] | [12] | [13] | [19]
inactive: all other assays above

COc1ccccc1N1CCN(CCCNc2cc(=O)n(C)c(=O)n2C)CC1
not listed: [4] | [19]
inactive: all other assays above

Cc1nc(N)nc(N)c1-c1ccc(Cl)c(Cl)c1
active: [5] 2.66 µM
inactive: [1] | [2] | [4] | [12] | [13] | [14] | [16] | [17] | [9] | [10]

CC1(C)O[C@@H]2C[C@H]3[C@@H]4CCC5=CC(=O)CC[C@]5(C)[C@@]4(F)[C@@H](O)C[C@]3(C)[C@]2(C(=O)CCl)O1
inactive: [2] | [4] | [11] | [12] | [13] | [15] | [16] | [17] | [8] | [9]
active: [1] 13.3 µM

Cc1ccc([N+](=O)[O-])cc1Cl
not listed: [4] | [5] | [10] | [12] | [17] | [19]
inactive: all other assays above

Oc1ccccc1F
not listed: [6] | [7] | [13] | [19]
inactive: all other assays above

CCCCc1ccc2nc(NC(=O)OC)[nH]c2c1
active: [15] 4.22 µM
not listed: [4] | [6] | [7] | [16] | [17]
inactive: all other assays above

COC(=O)N[C@H](C(=O)N[C@@H](Cc1ccccc1)[C@@H](O)CN(Cc1ccc(-c2ccccn2)cc1)NC(=O)[C@@H](NC(=O)OC)C(C)(C)C)C(C)(C)C
not listed: [6] | [7] | [10] | [17] | [19]
inactive: all other assays above

CCCCCCCCCC#N
not listed: [3] | [13] | [15] | [16] | [17] | [19]
inactive: all other assays above

O=C1Nc2ccc([N+](=O)[O-])cc2C1=O
not listed: [4] | [5] | [12] | [13] | [18] | [19]
inactive: all other assays above

Cc1nnc(SCC2=C(C(=O)O)N3C(=O)[C@@H](NC(=O)Cn4cnnn4)[C@H]3SC2)s1
not listed: [4] | [5] | [8] | [19]
inactive: all other assays above
